This note sets out measurements from PubChem BioAssay (NCI).

Molecules are shown by their SMILES. The panel holds about 83,000 compounds, 20% with a hit somewhere; the sample as a whole holds those more often.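 Cells were grown in 96-well plates and exposed to the test compound at a single concentration for 48 hours; results are reported as percent growth, with values below 10 considered active.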 A number with no mark means an inactive call. Calls of active or inactive are those of the source.

Common to all, as to assay: NCI-60 one-dose screen, 48 h (100 = growth as untreated, 0 = no growth, -100 = all killed)
Common to all, as to conditions: 10 µM

Assay [1] concerns RPMI-8226 leukemia.
Assay [2] relates to OVCAR-8 ovarian.
The test system of assay [3] is OVCAR-5 ovarian.
Assay [4] relates to OVCAR-4 ovarian.
In assay [5] the test system is SK-OV-3 ovarian.
In assay [6] the test system is IGROV1 ovarian.
Assay [7] deals with OVCAR-3 ovarian.
The test system of assay [8] is HS 578T breast.
The test system of assay [9] is NCI/ADR-RES ovarian.
Assay [10] has as its system T-47D breast.

As to `COc1cc(-c2nn3c(/C=C4/C(=O)Nc5ccccc54)c(-c4ccc(C)cc4)nc3s2)cc(OC)c1OC`, the growth was 45.4% in assay [1]; 46.8% in assay [2]; 85.9% in assay [3]; -17.3% (active) in [4]; 79.5% in [5]; 77.4% in assay [6]. The growth in [7] was 43.6%; in assay [8] it was -19.4% (active); in [9] it was 41.8%; in assay [10], 63.6%.
As to `O=C(O)c1ccc(Cl)cc1Nc1ccc(F)cc1`, the growth in assay [1] was 88.6%; in assay [2], 74.1%; in assay [3], 81%; in assay [4], 38%; in assay [5] it was 70.9%; in assay [6], 119%. In addition, the growth was 6.97% (active) in assay [7], 94.3% in [8], 91.3% in assay [9] and 78.7% in assay [10].
Take `Cc1cc(Cl)nc(N(CCCNc2ccnc3cc(Cl)ccc23)Cc2cccs2)n1`: the growth in assay [1] is -48.5% (active); in [2], 7.5% (active); in assay [3], 31.8%; in assay [4] it was 11%; in assay [5] it was 46.3%; in assay [6] it was 6.77% (active). For the same compound, the growth is 25.9% in [7], 48.6% in assay [8], 0.179% (active) in assay [9] and -2.57% (active) in assay [10].
`Clc1ccc(Sc2nc(NC3CC3)nc(Sc3ccc(Cl)cc3)n2)cc1`: the growth in assay [1] was 62%; in assay [2], 87.4%; in assay [3] it was 92.9%; in [4], 66.3%; in assay [5] it was 72.8%; in assay [6], 64.7%. The growth in assay [7] is 85.8%; in assay [8] it was 96.1%; in assay [9], 78.3%; in assay [10] it was 65%.
In the case of `O=C(C[P+](c1ccccc1)(c1ccccc1)c1ccccc1)C[P+](c1ccccc1)(c1ccccc1)c1ccccc1`, the growth in [1] was -40.6% (active); in assay [2], -42.1% (active); in assay [3] it was -94.9% (active); in assay [4] it was -55.8% (active); in assay [5], -3.83% (active); in [6], -69.3% (active). Moreover, the growth in [7] is -92.9% (active); in assay [8] it was -5.42% (active); in [9] it was 1.56% (active); in [10] it was -45.2% (active).
Turning to `COc1ccc(-c2nc3ncccn3c2-c2nnc(-c3ccsc3C)o2)cc1`, the growth was 86.9% in [1]; 25.2% in [2]; 102% in [3]; 25.7% in assay [4]; 54.4% in assay [5]; 94.7% in assay [6]. Further, the growth in assay [7] is 55.4%; in assay [8] it was 56.4%; in assay [9], 61.1%; in [10], 92.1%.
Regarding `COc1ccc2c(c1)sc1nc(-c3ccccc3)c(-c3cccnc3)n12`, the growth was 79% in assay [1]; 104% in assay [2]; 110% in [3]; 88.1% in [4]; 108% in assay [5]; 94.7% in [6]. For the same compound, the growth was 113% in assay [7], 99.7% in assay [8], 96.4% in assay [9] and 93.3% in assay [10].
Regarding `COc1ccc2c(c1)C(=O)c1c-2c(OCCN(C)C)nc2cc(OC)c(OC)cc12`, the growth in assay [1] is 32.2%; in assay [2] it was 37.2%; in assay [3], 117%; in assay [4] it was 50.7%; in [5], 74.2%; in [6] it was 35%. The growth in assay [7] is 63.9%; in [8], 85.7%; in assay [9], 41.8%; in assay [10] it was 101%.
Regarding `O=C(Nc1cccc(-n2cc(-c3ccncc3)c(-c3ccc(O)c(Cl)c3)n2)c1)c1cccc(C(F)(F)F)c1`, the growth in assay [1] was 13.4%; in assay [2], 18.4%; in [3] it was 89.4%; in assay [4], 51.2%; in [5], 71.2%; in assay [6], 51.6%. Also, the growth in [7] was 45.1%; in assay [8] it was 41.2%; in assay [9], 35.1%; in [10] it was 15%.
With `O=[N+]([O-])c1ccc(Oc2cccnc2)c([N+](=O)[O-])c1`, the growth in [1] was 25.4%; in assay [2] it was 91.7%; in [3], 93.6%; in [4], 50.2%; in [5] it was 104%; in assay [6], 92.2%. The growth in [7] was 66.2%; in assay [8], 81.9%; in assay [9], 51.4%; in [10], 61.1%.
Consider `COc1cc(-c2nnc(-c3c(-c4ccc(F)cc4)nc4ccccn34)o2)cc(OC)c1OC`, for which the growth is 71.9% in assay [1]; 46.6% in [2]; 95.6% in assay [3]; 69.5% in [4]; 76% in assay [5]; 119% in assay [6]. Moreover, the growth in [7] was 75.1%; in assay [8] it was 68.1%; in [9], 61.6%; in assay [10] it was 53.1%.
As to `Nc1c(C(=O)Nc2ccccc2Cl)sc2nc3c(cc12)C(=O)CCC3`, the growth in assay [1] was 87.9%; in [2], 100%; in assay [3] it was 70.5%; in assay [4], 84.4%; in [5], 13.8%; in assay [6], 62.9%. Besides, the growth in assay [7] was 56.4%; in [8], 40.8%; in [9] it was 57.2%; in assay [10], 75%.
Turning to `c1ccc(CNc2ncnc3scc(-c4cccs4)c23)nc1`, the growth in assay [1] is 40.9%; in assay [2], 63.1%; in [3], 99%; in [4], 41.2%; in [5] it was 85.1%; in assay [6], 63.6%. Further, the growth in assay [7] is 52.8%; in assay [8] it was 79.7%; in [9], 58.8%; in assay [10], 47.3%.
Turning to `Cc1ccc(C(=O)N2C/C(=C/c3ccccc3)C(=O)/C(=C/c3ccccc3)C2)cc1`, the growth was -23.1% (active) in assay [1]; 48.7% in [2]; 105% in [3]; 75.3% in assay [4]; 78.9% in assay [5]; 69.1% in assay [6]. For the same compound, the growth in assay [7] is 57.9%; in assay [8], 9.99% (active); in [9], 66.1%; in [10], 61.8%.
`Cc1ccc(C(=O)Nc2cccc(F)c2)cc1NC(=O)C1(c2ncnc3[nH]ccc23)CC1`: the growth in assay [1] is 83.2%; in assay [2], 89.7%; in [3] it was 83.6%; in assay [4], 101%; in [5], 91.1%; in assay [6], 90.3%. Moreover, the growth in assay [7] is 103%; in assay [8], 74%; in [9] it was 92%; in assay [10], 74.1%.
Consider `O=c1oc2cc(OS(=O)(=O)c3ccccc3)ccc2c2c1CCCCC2`, for which the growth in assay [1] is 23.4%; in assay [2], 60.4%; in [3], 83%; in assay [4], 53.7%; in assay [5], 84.3%; in [6], 83.4%. For the same compound, the growth in [7] is 81.5%; in assay [8] it was 75.6%; in [9], 56%; in assay [10] it was 24.8%.
In the case of `COc1cc(-c2cc(/C=C3\C(=O)Nc4ccccc43)[nH]n2)cc(OC)c1OC`, the growth is 24.3% in assay [1]; 40.8% in [2]; 77.6% in [3]; 42% in assay [4]; 87.5% in assay [5]; 43% in assay [6]. The growth in [7] was 57.8%; in assay [8] it was 49.6%; in assay [9] it was 35.2%; in assay [10] it was 20.9%.
Regarding `CN(C)CCS(=O)(=O)CCN(C)C`, the growth in assay [1] is 108%; in assay [2], 99.5%; in assay [3], 105%; in assay [4], 120%; in assay [5], 98.8%; in assay [6] it was 119%. Also, the growth in assay [7] was 110%; in assay [8] it was 98.9%; in assay [9], 105%; in [10] it was 111%.
With `Cc1ccc(C)c(C(O)(c2cc(C)ccc2C)C2(O)CCCCC2)c1`, the growth in [1] is 89.7%; in [2], 97.5%; in assay [3] it was 97.9%; in assay [4], 93%; in assay [5], 90.9%; in assay [6], 104%. The growth is 93.6% in assay [7], 94.1% in assay [8], 94.8% in [9] and 72.5% in assay [10].
As to `Cc1cc2c(C)c3cc(C)c(N)cc3nc2cc1N`, the growth in assay [1] is 0.782% (active); in assay [2], -6.68% (active); in assay [3], 12.3%; in assay [4] it was -2.48% (active); in assay [5], 13.3%; in [6], -1.9% (active). Moreover, the growth in assay [7] was 14.9%; in assay [8] it was 15.6%; in assay [9] it was 69.2%; in assay [10] it was -2.32% (active).
On to `COc1ccc2c(c1)N(CCO)C1=C(C(=O)OC1)C2c1ccc(OC)c(OC)c1` (stereo not given), for which the growth in assay [1] was 62.9%; in assay [2], 48.7%; in assay [3], 47.7%; in assay [4], 64.6%; in [5], 40.5%; in assay [6], 53.4%. The growth in assay [7] was -18.2% (active); in assay [8], 31%; in [9] it was 71.8%; in assay [10] it was 45.5%.
On to `COc1ccc(-c2nc(-c3nc4ccc(Cl)cc4[nH]3)c3ccccn23)cc1`, for which the growth is 49.3% in [1]; -27.1% (active) in [2]; 82.5% in assay [3]; -77% (active) in [4]; -47.8% (active) in assay [5]; 84.8% in [6]. Besides, the growth is 8.15% (active) in assay [7], -19.3% (active) in assay [8], 33.6% in [9] and 64.7% in assay [10].
Regarding `O=C(CC(NC(=O)OCc1ccccc1)C(=O)OCc1ccccc1)OCc1ccccc1` (stereo not given), the growth is 99.2% in [1]; 99% in [2]; 103% in assay [3]; 109% in assay [4]; 95.1% in assay [5]; 108% in assay [6]. For the same compound, the growth in assay [7] is 110%; in assay [8] it was 97.9%; in [9] it was 98%; in assay [10] it was 100%.
As to `CCOC(=O)N/N=C\C(C)=N\NC(=O)OCC`, the growth in [1] is 98.8%; in [2], 99%; in assay [3], 100%; in assay [4] it was 102%; in assay [5] it was 98.7%; in [6], 108%. Besides, the growth in assay [7] is 106%; in [8], 115%; in assay [9], 97.9%; in [10], 99.9%.
With `C#Cc1ccc(-n2c(/C=C/c3ccc4ccccc4n3)nc3ncccc3c2=O)cc1`, the growth in assay [1] was -27.7% (active); in assay [2], -16.4% (active); in assay [3] it was -4.33% (active); in assay [4], -62.4% (active); in assay [5] it was 5.05% (active); in [6] it was -65.6% (active). Also, the growth in assay [7] is -66.8% (active); in assay [8] it was 11%; in assay [9], -6.13% (active); in assay [10], -51.9% (active).
Turning to `O=C1N=NC2=C1c1c3ccccc3c(O)n1CC2`, the growth in [1] is 101%; in assay [2], 101%; in assay [3], 103%; in assay [4] it was 106%; in [5], 100%; in [6] it was 117%. Besides, the growth in assay [7] was 127%; in assay [8] it was 147%; in assay [9] it was 105%; in assay [10] it was 103%.
With `CC/C(=C(/c1ccc(OCCN(C)C)cc1)c1ccc(OC(=O)CCCCCCCCC(=O)c2c(C)[nH]c(/C=C3\N=C(c4ccc[nH]4)C=C3OC)c2C)cc1)c1ccccc1`, the growth in assay [1] is 48.4%; in [2] it was 86.8%; in assay [3], 103%; in assay [4], 61.6%; in assay [5], 80.7%; in assay [6] it was 90.3%. In addition, the growth in [7] is 89.6%; in [8] it was 58.3%; in [9], 91.8%; in assay [10], 48.3%.
